Experimental data reported in the supplement of paper PMC6555819.

Tests used:
Assay in all cases: PBM binding z-score (relative to random genomic background probes); higher = stronger binding; sequences stand for … in GC…GCGATTGACAGCGTAGAATGAAGG
[1] = system: FXR:RXRa (NR concentration 270 nM, RXRa partner concentration 90 nM)
Summary of the method: (§1)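 Each nuclear receptor dimer, without ligand, was incubated for 1 h on custom Agilent 4×180K protein-binding microarrays. Binding was detected with antibodies against each partner (one per run), and scanned fluorescence was regression-normalized. The binding z-scores are referenced to random human genomic background probes.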

[2] = system: LXRa:RXRa (NR concentration 270 nM, RXRa partner concentration 90 nM)
Summary of the method: as §1

[3] = system: LXRa homodimer (NR concentration 270 nM)
Summary of the method: as §1

[4] = system: LXRb:RXRa (NR concentration 270 nM, RXRa partner concentration 90 nM)
Summary of the method: as §1

[5] = system: LXRb homodimer (NR concentration 270 nM)
Summary of the method: as §1

[6] = system: PPARa:RXRa (NR concentration 270 nM, RXRa partner concentration 90 nM)
Summary of the method: as §1

[7] = system: PPARg:RXRa (NR concentration 180 nM, RXRa partner concentration 90 nM)
Summary of the method: as §1

[8] = system: PPARg:RXRa 270nM:90nM, anti-RXR (NR concentration 270 nM, RXRa partner concentration 90 nM)
Summary of the method: as §1

[9] = system: PPARg:RXRa 30nM:10nM, anti-RXR (NR concentration 30 nM, RXRa partner concentration 10 nM)
Summary of the method: as §1

[10] = system: PPARg:RXRa 90nM:30nM, anti-RXR (NR concentration 90 nM, RXRa partner concentration 30 nM)
Summary of the method: as §1

Sequence | PBM binding z-score [1] | PBM binding z-score [2] | PBM binding z-score [3] | PBM binding z-score [4] | PBM binding z-score [5] | PBM binding z-score [6] | PBM binding z-score [7] | PBM binding z-score [8] | PBM binding z-score [9] | PBM binding z-score [10]
CTCGAAAGGCCGGTTGAGGTGAGTATACGGATAA | -0.00227 | -0.411 | -0.91 | -0.654 | -0.709 | -0.134 | -0.122 | -0.607 | -0.213 | -0.48
TCATATAGGTAAATGCAAGGTGAAAGTCCGATCT | 1.57 | 1.44 | 0.321 | 1.2 | 0.456 | 2.03 | 1.03 | 2.44 | 4.33 | 3.47
CGTCCAAGGTCAGCAGGCCAGTGAAAGCGACGTG | 4.9 | 3.41 | -0.314 | 2.31 | -0.659 | 4.69 | 2.86 | 3.35 | 0.155 | 1.84
CGTCAAAGTTCAACTAAGATAACGTAAAGCACGC | 6.92 | 6.3 | 4.03 | 4.14 | 2.68 | 5 | 4.94 | 5.19 | 2.56 | 4.27
CGTCCAAGGTCAGAGACGTCAGTGAATGCCGAGT | 4.49 | 2.77 | -0.161 | 1.87 | -0.32 | 3.7 | 1.97 | 2.41 | 0.132 | 1.48
TCTAGTTGGTCACGGAGGTCAAACACGACGGGTA | 4.19 | 4.67 | 4.58 | 4.25 | 1.38 | 4.39 | 3.25 | 4.13 | 3.76 | 4.08
TCTGACAGGTGAAGGTAACTCAGGTACGCAGTCG | 0.497 | 1.97 | -0.123 | 0.856 | -0.258 | 1.14 | 0.602 | 1.55 | 2.9 | 2.32
ATCTCGAGGTAAAAGTTCAGTGAATCCCGAGGAT | 1.26 | 1.85 | 0.551 | 1.28 | 0.304 | 3.44 | 5.01 | 5.51 | 4.17 | 5.67
TATACAGGGTCAAAGGCCAGATTACGAATGTCGA | 7.37 | 6.22 | 2.78 | 4.95 | 2.24 | 6.15 | 8 | 7.46 | 5.15 | 7.09
CACCCTAGGTCAGGGCCAGTATAGGAGGAACGTT | 1.9 | 2.6 | 0.74 | 1.2 | -0.00593 | 2.24 | 1.36 | 1.08 | -0.0218 | 0.354
AATACAGGGTCACTAGGCCAGACTAGGTACGAAT | 6.12 | 5.24 | 0.88 | 3.8 | 0.693 | 5.84 | 7.65 | 6.41 | 3.21 | 5.35
AGAACGAGGGCACGCTGAGTGGATAGCAGAGTAG | 0.65 | 0.494 | -0.357 | -0.0395 | -1.03 | 1.77 | 1.99 | 1.64 | 0.26 | 1.29
CAAACTAGGTCAACGGAAGGTCAAAGTCCGCATG | 6.1 | 5.99 | 5.99 | 5.09 | 1.55 | 5.74 | 9.03 | 7.24 | 5.66 | 7.49
CAGCCTGGGTCAGGGCCAGTATAGGAGGAACGTT | 0.78 | 0.261 | -0.628 | 0.24 | -1.02 | 2.03 | 0.871 | 0.727 | -0.545 | 0.0759
ATTGAAAGGTCGAGGTGAGTATAGAGAAAGGGAA | 4.46 | 3.8 | 0.427 | 2.93 | 1.15 | 4.7 | 4.5 | 3.84 | 1.72 | 3.01
TCTCGGAGGACACGAAGATCAGAGCTTTCCAGAG | 0.203 | -0.201 | -0.688 | -0.685 | -1.08 | 0.0727 | 0.181 | 0.96 | 2.25 | 1.67
GCATATAGGTAATACAAGGTGAAAGTGCGATTGT | 1.29 | 2.52 | 0.475 | 0.725 | -0.0302 | 2.26 | 1.96 | 2.57 | 1.04 | 2
CCGACTGTGGCAAGGTTACCATAACGCACAGCCA | 0.166 | 0.546 | -0.172 | 0.46 | -0.922 | 1.07 | 1.1 | 0.984 | -0.132 | 0.352
TAGGCTAGGTCATTGGGCCAGTATAGTACGCATC | 4 | 2.77 | 0.321 | 1.87 | 0.37 | 3.73 | 3.73 | 3.76 | 0.966 | 2.24
TCATATAGGTAAACATGTGAAAGTCCGTAAGTTA | 0.869 | 0.742 | 0.308 | 0.769 | 0.208 | 1.58 | 1.86 | 2.39 | 3.92 | 3.22
CCAGACAGGTGAGAGGTAACTCAGTCTGGTACGC | -0.0103 | 0.206 | -0.48 | 0.237 | -0.589 | 1.97 | 2.93 | 4.15 | 1.95 | 3.82
TCTTGTAGATCAAAGTTTAAGAAAGCCGAAGCCT | 0.983 | 1.1 | 0.0318 | 0.659 | 0.169 | 2.46 | 4.04 | 5.01 | 5.17 | 5.73
GATACAGGGTCAGCTAGAGGCCAGAGCATGGAAA | 4.96 | 2.87 | -0.62 | 2.42 | -0.712 | 4.58 | 3.81 | 3.58 | 1.01 | 2.09
CCTAGTTAGTCAGGAGGTCACACACCGGATATGA | 3.41 | 3.69 | 2.46 | 3.68 | 1.17 | 4.29 | 2.42 | 3.19 | 1.24 | 2.16
